Compound activity as filed in PubChem BioAssay.
ALOX12 inh – ALOX12 (human) lipoxygenase inhibition | purified 12hLO, xylenol orange hydroperoxide absorbance | Potency, µM (highest dose often 108 µM), for inactives: at the highest dose activity change, negative = inhibition, actives largely listed as inhibitors | hit rate 1.1% among 580,000 | P18054 | AID 1671190
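Hydroperoxide product was detected by ferrous iron/xylenol orange as the 573 to 405 nm absorbance ratio. Arachidonic acid at 40 uM (final) was turned over for 30 min at room temperature by 150 nM human 12hLO, pH 7.0 Hepes buffer, after 15 min compound preincubation.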
DT40 TDP1 no CPT – qHTS for Inhibitors of human tyrosyl-DNA phosphodiesterase 1 (TDP1): qHTS in cells in absence of CPT; DT40 Tdp1-/- hTDP1 cells, no CPT, ATP luminescence, 48 h; hit rate 15% among 420,000; Potency, µM (highest dose often 46.2 µM), without a hit: top-dose activity change, negative = growth inhibition, hits mostly inhibitors; note: nearly all actives have a fitted effect of over 55% in size
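A cellular qHTS used chicken DT40 cells lacking endogenous Tdp1 but carrying stably transfected human TDP1. Compounds were applied without camptothecin, and cell growth kinetics were judged by ATP-dependent luminescence after ≥48 hr.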
RORg inh – inhibitors of mouse ROR gamma transcriptional activity; P51450; Drosophila S2 Gal4-RORgamma UAS-luciferase reporter, 20 h; Potency, µM (highest dose often 53.6 µM), for the others: at the top dose activity change, negative = inhibition, usual class: inhibitors; hit rate 5.4% among 310,000; AID 2551; note: nearly all actives have a fitted effect of over 60% in size
Target sequence (P51450 whole entry, looked up, the tested form may be a part): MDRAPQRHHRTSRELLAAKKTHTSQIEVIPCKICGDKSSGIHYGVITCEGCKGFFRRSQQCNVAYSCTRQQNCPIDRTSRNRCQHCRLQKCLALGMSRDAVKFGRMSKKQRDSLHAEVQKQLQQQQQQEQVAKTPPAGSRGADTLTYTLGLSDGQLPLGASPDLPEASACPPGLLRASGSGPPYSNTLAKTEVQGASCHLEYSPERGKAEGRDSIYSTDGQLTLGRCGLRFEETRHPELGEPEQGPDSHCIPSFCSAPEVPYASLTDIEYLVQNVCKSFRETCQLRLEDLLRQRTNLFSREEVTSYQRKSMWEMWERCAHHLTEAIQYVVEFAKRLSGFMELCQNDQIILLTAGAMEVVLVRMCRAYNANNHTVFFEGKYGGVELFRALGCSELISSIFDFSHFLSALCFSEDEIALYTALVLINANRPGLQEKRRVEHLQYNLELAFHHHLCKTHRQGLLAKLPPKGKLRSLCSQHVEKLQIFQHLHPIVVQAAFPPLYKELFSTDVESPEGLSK
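Luminescence from a UAS-regulated Photinus luciferase reporter in stably transfected Drosophila Schneider cells is measured; decreased signal marks ROR gamma inhibition. Fusion expression is induced by 700 uM copper sulfate for 20 hr.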
Gal4-VP16 FLuc – counter-screen for ROR gamma inhibitors: Gal4-VP16 reporter. Drosophila S2 Gal4-VP16 UAS-luciferase, luminescence, 20 h. Potency, µM (doses to about 53.6 µM), without a hit: top-dose activity, negative = inhibition, actives largely listed as inhibitors. hit rate 3.5% among 310,000. AID 2546;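 note: Gal4-VP16 expression switched on by copper sulfate through the metallothionein promoter; nearly all actives have a fitted effect of over 50% in size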
DT40 TDP1 CPT – DT40-hTDP1 cell growth loss with CPT | chicken DT40 Tdp1-/-;hTDP1 cells + 20 nM CPT, ATP luminescence, 48 h | Potency, µM (highest dose often 46.2 µM), inactives show at the top dose activity change, negative = growth inhibition, most hits filed as inhibitors | hit rate 12% among 420,000; note: nearly all actives have a fitted effect of over 55% in size
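Chicken DT40 Tdp1-/- cells complemented with human TDP1, 400 cells/well, exposed to compounds plus 20 nM camptothecin for at least 48 h at 37 C; viability read as ATP content by CellTiter-Glo luminescence.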
ELG1 repair inh – ELG1-dependent DNA repair inhibition | HEK293T ELG1-luciferase reporter, luminescence, 16 h; DNA damage induced by 5-fluorouridine | Potency, µM (doses to about 46.1 µM), without a hit: at the top dose activity change, negative = inhibition, hits mostly inhibitors | hit rate 2.3% among 330,000 | AID 504467; note: nearly all actives have a fitted effect of over 55% in size
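Luminescence from the luciferase reporter, measured 30 min after ONE-Glo reagent at room temperature, was the read-out. Beforehand, 2,000 cells per well were exposed for 16 hr at 37 °C to 5-fluorouridine together with compound or vehicle.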
* = called active by the depositor; ? = inconclusive; / = not tested or not shown; [ ] = another dose, or the depositor's remark. This is a sample that favours compounds with a hit; in the whole collection about 15% have one here. Calls come from the whole dose curve; as a rule, active = well fitted curve in the direction sought with a large enough effect; inconclusive = small, poorly fitted or top-dose-only effect, or another doubt; inactive = no such curve, though single readings can be large; an effect the other way counts as inactive or inconclusive. % is set by controls: 0 for no effect and ±100 for the full control effect; potency is the fitted concentration of half-maximal effect.

SMILES | ALOX12 inh | DT40 TDP1 no CPT | RORg inh | Gal4-VP16 FLuc | DT40 TDP1 CPT | ELG1 repair inh
c1ccc(C(c2ccccc2)N2CC[C@@]3(CCCNC3)C2)cc1 | -4.9%[57.4 µM] | 25.9µM* | 16.0% | 20.7% | ? | /
COc1ccc(/C=N/n2c(SC)nnc2-c2ccccc2)c(OC)c1OC | 0.9% | 2.06µM* | -36.5% | 2.3% | 3.26µM* | 8.2µM*
O=C(NNc1nc(Nc2ccccc2)nc(N2CCOCC2)n1)Nc1ccc(Cl)cc1 | -11.3% | ? | 1.78µM* | 5.62µM* | 20.6µM* | -7.2%
CCOC(=O)N1CCc2c(sc(NCc3sccc3C)c2C(=O)Nc2cc(OC)ccc2OC)C1 | -23.1% | -22.7% | / | / | -3.6% | /
COc1ccc(OC)c(CCNC(=O)C(C)n2nc(C)c3c(C)n(-c4ccccc4)nc3c2=O)c1 (centres undefined) | 0.5% | ? | ? | -8.7% | ? | ?
CSc1cccc(NC(=O)N[C@H]2CCN(C(=O)c3cccn3C)[C@@H]2C(=O)N[C@H]2CCCNC2=O)c1 | 26.7% | / | / | / | / | /
COc1ccc(OC)c(C2CCCN2C(=O)CSc2n[nH]c(-c3ccccc3)n2)c1 (centres undefined) | -36.9% | / | / | / | / | /
COc1ccccc1NC(=O)Nc1ccccc1Br | -22.2% | ? | -1.9% | -4.8% | 18.4µM* | 9.1%
Cc1ccccc1CN1Cc2nc(N3CCCC3)ccc2OCC1=O | -5.5%[176 µM] | / | / | / | / | /
O=C(NC1CC1)c1cc2n(n1)CCCN(C(=O)c1ccccc1-c1ccccc1)C2 | -21.0% | / | / | / | / | /
Cc1ccc2nc(SCC(=O)c3c(C)[nH]c4ccccc34)[nH]c2c1 | -10.2% | 18.4µM* | -4.9% | -6.2% | 23.1µM* | ?
Cc1ccc(NC(=O)C2Cn3cccc3C(=O)N2)cc1F (centres undefined) | -13.6% | / | / | / | / | /
S=C(NCc1ccco1)N1CCN(c2nc(-c3ccccc3)cs2)CC1 | -2.8% | ? | -21.0% | 1.4% | ? | ?
CCOc1ccc(-c2c(C(=O)N/N=C/c3ccc(O)cc3)nnn2-c2nonc2N)cc1 | 17.3% | -4.4% | 4.8% | -4.4% | 4.7% | 0.0%
CCOC(=O)[C@@H]1[C@H]2COc3cc(OC)ccc3[C@H]2N2C(=O)N(c3cccc(Cl)c3)C(=O)[C@]12C | / | ? | 6.2% | -4.0% | 14.6µM* | ?
CCOc1ccc(C(=O)NC(=S)N2CCN(c3ccc(C(F)(F)F)cc3[N+](=O)[O-])CC2)cc1 | -14.3% | ? | 0.316µM* | 0.251µM* | ? | 11.7%
O=C(NCc1nnc2ccc(-c3ccc(Cl)cc3)nn12)C1(c2ccccc2)CC1 | 20.2% | / | / | / | / | /
COc1ccccc1N/C(N)=N/c1nc(C)cc(C)n1 | -3.1% | ? | 2.2% | -17.0% | ? | 1.1%
COc1ccc(S(=O)(=O)Nc2ccc3c(c2)OCCO3)cc1Cl | 0.0% | ? | ? | ? | 23.1µM* | -10.4%
NC(=O)CCN(C(=O)c1cccc(Cl)c1)c1ccc(F)cc1 | 1.5% | / | / | / | / | /
CC(=O)N1CCSc2ccc(S(=O)(=O)NCCc3cccc(C)c3)cc21 | -15.4% | 10.3µM* | ? | -15.6% | 20.6µM* | ?
C/C(Cn1cnc([N+](=O)[O-])n1)=N\NC(=O)c1ccc(O)cc1O | 0.5% | 7.6% | 0.199µM* | ? | 1.3% | 13.6%
Cc1ccc(NC(=O)NC(=O)CN2CCCC2c2ccc3c(c2)OCCO3)cc1C (centres undefined) | 143.9% | ? | / | / | 29.1µM* | 4.8%
Cc1cccc(C(C)C)c1NC(=O)CCc1ncc(-c2ccccc2)o1 | 8.3% | / | / | / | / | /
CCOC(=O)C1CCN(C(=O)c2ccc(S(=O)(=O)Nc3ccccc3Cl)cc2)CC1 | -2.7% | 11.6µM* | / | / | ? | -6.3%
Cc1ccc(NC(=O)CCN2C(=O)c3ccccc3Sc3ncccc32)cc1 | -32.4% | 16.4µM* | 16.0% | -7.4% | 16.4µM* | 17.4%
O=C(NCc1nnc2cc(-c3nc(C4CC4)no3)ccn12)c1cccnc1 | 40.5% | / | / | / | / | /
